In paper PMC5540273 (PLoS ONE, 2017):

The compounds below were run on CDK5. Settings: concentration: 1 μM, replicates: in singlicate; n = 1.
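Note: KINOMEscan kinase panel screen.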

SMILES	%Inh
COc1ccc(C)c(Nc2ccnc(Nc3ccc(-c4cnc[nH]4)cc3)n2)c1.Cl [GW784041]	0%
CCNC(=O)/C=C/c1n[nH]c2cc(Sc3ccccc3C(=O)NC)ccc12	41%
Cl.N#CCc1ccc(Nc2nccc(Nc3ccc(Oc4ccccc4)cc3)n2)cc1 [GW639905]	0%
CC(=O)Nc1cn2nc(Oc3cccc(NC(=O)c4cccc(C(F)(F)F)c4)c3)ccc2n1	0%
CCNc1nccc(-c2c(-c3ccc(F)cc3)ncn2C2CCN(C)CC2)n1	0%
COC(=O)Nc1nc2cc(Oc3ccc(NC(=O)Nc4cccc(SC)c4)cc3)ccc2[nH]1.Cl [GW697999]	0%
Fc1cc(Cl)ccc1Nc1ccnc2cc(-c3ccc(CN4CCOCC4)o3)ccc12 [GW560109]	0%
NCCC(NC(=O)c1cc(Br)c(-c2ccnc3[nH]ccc23)s1)c1ccccc1.O=C(O)C(F)(F)F.O=C(O)C(F)(F)F (stereo not shown) [GSK1307810]	0%
Cc1ccc(O)cc1Nc1ccnc2cc(-c3ccc(CN4CCCCC4)o3)ccc12 [GW557777]	0%
CCn1cnc2c(NCc3ccccc3)ncnc21 [SKF-96418]	0%
CN(c1ccc(F)c(NC(=O)c2cccc(OC(C)(C)C#N)c2Cl)c1)c1ccc2nc(NC(=O)C3CC3)sc2n1	0%
Cn1cc(-c2ccc3c(c2)CCN3C(=O)Cc2cc(F)cc(F)c2F)c2c(N)ncnc21 [GSK2634140]	0%
CN(C)c1ncnc2nc[nH]c12 [SKF-31736]	0%
